This note sets out measurements from PubChem BioAssay AID504465 (National Center for Advancing Translational Sciences (NCATS), 2011).

Out of some 2,100 compounds screened, about 210 (10%) were called active. Not shown: some 53% with an inconclusive outcome. The call rests on the fitted dose curve; in most records, active means well fitted inhibition curve with a large enough effect; inconclusive means small, poorly fitted or top-dose-only effect, or effect the other way; inactive means no such curve, though single readings can be large or run the other way. The list shows a part of the results. A call without a number means that no potency is given here.
Potency means the concentration at half of the fitted maximal effect.

This test can be described thus: IN Cell qHTS Assay for Inhibitors of the mTORC1 Signaling Pathway in MEF (Tsc2-/-, p53-/-) Cells: Sytravon. Further: nearly all actives have a fitted effect of over 60% in size. To be noted: phospho-rpS6 immunofluorescence, 24 h; series mostly up to 38.3 µM. Put shortly:
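Tsc2-/-, p53-/- MEFs (empty-vector) treated with compound 24 h at 37 degree Celsius, then fixed and stained for phospho-rpS6 Ser235/236 (Alexa-488) plus Hoechst. Reported as % positive cells, thresholds set against 7.5 nM rapamycin and DMSO wells.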
For the molecule `O=C(Nc1cc(Cl)ccc1Cl)c1cc(S(=O)(=O)NCCc2ccccc2)ccc1F`, the Potency result is “inactive”.

For `O=C(NCc1ccccc1Cl)c1nnc(Cc2cccc(F)c2)o1`, the Potency result is “inactive”.

Turning to `COc1ccc(NC(=O)CCn2cnc3onc(-c4ccc(F)cc4)c3c2=O)cc1OC`, the Potency entry is “inactive”.

On to `O=C(NCCc1ccccc1Cl)c1sc2ncccc2c1-n1cccc1`, for which the Potency result was “inactive”.

With `Cc1ccc(OCC(=O)Nc2ccc3nc(Nc4cccc(Cl)c4)cc(C)c3c2)cc1`, the Potency is 14.7 µM (active).

For `COc1c(C)cc(Br)cc1C(=O)Nc1ccc(-c2nc3ncccc3o2)cc1`, the Potency entry is “inactive”.

Take `COc1ccc(-c2cc(NCc3ccc(C)cc3)n3cnnc3n2)cc1`: the Potency result was “inactive”.

Turning to `CCNS(=O)(=O)c1ccc(NC(=O)CSc2nc(-c3ccco3)cc(C(F)(F)F)n2)cc1`, the Potency is 0.233 µM (active).

In the case of `COc1ccccc1CNC(=O)CCc1c(C)c2ccc(OC)c(C)c2oc1=O`, the Potency was 1.47 µM (active).

Consider `COC(=O)c1c(-c2ccc(Cl)cc2)noc1N1CCN(c2cccc(C(F)(F)F)c2)CC1`, for which the Potency result is “inactive”.

On to `COc1ccc(N2C(=O)CCSC23C(=O)N(Cc2ccc(F)cc2)c2ccccc23)cc1Cl` (centres undefined), for which the Potency result was “inactive”.

On to `COc1ccc(C2(Nc3cccc(C(=O)O)c3C)C(=O)c3ccccc3C2=O)cc1`, for which the Potency result was “inactive”.

Consider `CCCCNC(=O)c1ccc2c(c1)N=C(CC)c1ccccc1S2`, for which the Potency entry is “inactive”.

For the molecule `Cc1[nH]n2c(=O)cc(-c3ccc(Cl)cc3)nc2c1-c1ccccc1`, the Potency entry was “inactive”.

In the case of `O=C(Cn1c(=O)c2ccccc2n(CC(=O)Nc2ccc(Cl)cc2)c1=O)NCCc1ccccc1`, the Potency was 14.7 µM (active).

In the case of `COc1ccc(C2=CC(c3ccc(F)cc3)n3ncc(C(=O)Nc4ccc(C)cc4)c3N2)cc1` (centres undefined), the Potency entry was “inactive”.

`CCCNC(=O)c1ccc2c(c1)N=C(CCC)c1ccccc1S2`: the Potency result is “inactive”.

As to `Cc1ccc(OCCn2c(CNc3cccc(C)c3)nc3ccccc32)cc1`, the Potency entry is “inactive”.

Take `Cc1ccc(N2CC(C(=O)NCCS(=O)(=O)N3CCN(c4ccccc4F)CC3)CC2=O)cc1` (centres undefined): the Potency entry was “inactive”.

Take `Cc1ccc(-c2nc(N3CCCC(C)C3)c3ccccc3n2)cc1` (centres undefined): the Potency entry was “inactive”.

As for `COc1cc2cc(CNc3ccc(C)cc3)c(=O)n(CC(=O)Nc3ccc(F)cc3F)c2cc1OC`, the Potency entry is “inactive”.

On to `CCc1ccc(NC(=O)c2ccc(F)c(S(=O)(=O)NC3CCCCCC3)c2)cc1`, for which the Potency entry is “inactive”.

With `CC[C@@H](C)[C@@H](C(=O)Nc1ccc(C)cc1)N1Cc2ccccc2C1=O`, the Potency result is “inactive”.

With `Cc1ccc(C(=O)Nc2c(C(=O)NCc3ccc(Cl)cc3)sc3nc(C)cc(C)c23)cc1`, the Potency was 11.7 µM (active).

On to `Cc1ccc2nc3sc(C(=O)Nc4ccc(F)cc4)cc3cc2c1`, for which the Potency was 2.33 µM (active).

`COc1ccc(C)cc1NC(=O)c1cc(S(=O)(=O)NC2CCCCCC2)ccc1F`: the Potency entry was “inactive”.

Turning to `COc1ccc(CCNC(=O)CCc2cn(Cc3ccc(F)cc3)c3ccccc23)cc1OC`, the Potency result is “inactive”.

With `CCOc1ccc(NC(=O)CSc2oc(-c3ccc(F)cc3)nc2S(=O)(=O)c2ccc(C)cc2)cc1`, the Potency was 2.33 µM (active).

For `CC1=C(c2ccc(C)c(C)c2)S(=O)(=O)N(Cc2ccc(C(=O)Nc3cc(F)ccc3F)cc2)C1=O`, the Potency result is “inactive”.

Turning to `COc1ccc(-c2nc(SCC(=O)Nc3ccc4c(c3)OCCO4)c(-c3ccc(F)cc3)[nH]2)cc1`, the Potency entry is “inactive”.

As to `COC(=O)c1cc(C)nc2c1c(=O)nc(SCc1ccccc1Cl)n2C1CC1`, the Potency entry was “inactive”.

Take `CCc1ccc(Oc2nc3c(C)cccn3c(=O)c2/C=C(\C#N)c2nc3ccccc3[nH]2)cc1`: the Potency entry was “inactive”.

Turning to `Cc1cc(C)c2c(CC(=O)N(Cc3ccc(N(C)C)cc3)Cc3ccco3)coc2c1`, the Potency was 6.56 µM (active).

Regarding `CCOC(=O)c1nc(Nc2ccc(C(=O)OC(C)C)cc2)c2ccccc2n1`, the Potency result was “inactive”.

On to `CC(=O)c1ccc(C(=O)N(CCCN(C)C)c2nc3c(C)c(C)ccc3s2)cc1`, for which the Potency was 14.7 µM (active).

Turning to `CC(C)c1ccc(NC(=O)c2cc(S(=O)(=O)NCCc3ccccc3)ccc2F)cc1`, the Potency entry is “inactive”.

Consider `CCOc1ccccc1CC1C(=O)Nc2ccc(Br)cc21` (centres undefined), for which the Potency result was “inactive”.

`CCN1CCc2nc3sc(C(=O)Nc4cccc(Cl)c4C)c(N)c3cc2C1`: the Potency entry is “inactive”.

As to `CC(C)(C)c1ccc(C(=O)N2CCCCC2CCN2CCCCC2)cc1` (centres undefined), the Potency entry was “inactive”.

On to `Cc1ccccc1S(=O)Cc1ccc(C(=O)N2CCN(c3cccc(C)c3C)CC2)o1` (centres undefined), for which the Potency is 3.69 µM (active).

Consider `CN(CCCNC(=O)c1cc2c(Cl)nc3ccccc3c2s1)Cc1ccccc1`, for which the Potency was 18.5 µM (active).

In the case of `Cc1cc(-c2ccc(S(=O)(=O)Nc3cc(Cl)ccc3C)s2)on1`, the Potency result is “inactive”.

Regarding `CCOC(=O)c1c(C)[nH]c(CCC(=O)NCCCN2CCN(c3cc(C)ccc3C)CC2)c1C`, the Potency is 11.7 µM (active).

On to `CC(C)COc1ccc(C(=O)NCC2(N3CCN(C)CC3)CCCCC2)cc1`, for which the Potency is 16.5 µM (active).

Take `CN1CCc2c(sc(NC(=O)CSc3ccc(F)cc3)c2-c2nc3ccccc3s2)C1`: the Potency entry was “inactive”.

In the case of `COc1cccc(C2=CC(c3cc(Br)ccc3F)n3nnnc3N2)c1` (centres undefined), the Potency entry was “inactive”.

On to `CCCc1ccc(C2Sc3ccccc3NC3=C2C(=O)c2ccccc23)cc1` (centres undefined), for which the Potency result was “inactive”.

For `COc1ccc(C(=O)N2CCc3cc(OC)c(OC)cc3C2COc2ccc3c(C)cc(=O)oc3c2)c(OC)c1` (centres undefined), the Potency result was “inactive”.

Take `COc1cc2c(cc1OC)n(CC(=O)c1ccc(F)cc1)c(=O)n1nc(CCn3nc(C)cc3C)nc21`: the Potency entry is “inactive”.

Consider `Cc1c(C(=O)N2CCC(C)CC2)c(S(=O)(=O)N(Cc2ccccc2)C(C)(C)C)c(C)n1C`, for which the Potency result was “inactive”.

Consider `COc1ccc(-c2ccc(CNc3ccc4[nH]c(=O)[nH]c4c3)o2)cc1Cl`, for which the Potency entry is “inactive”.

`CCc1ccccc1NC(=O)CSc1nnc(COc2ccccc2Cl)o1`: the Potency entry was “inactive”.

`Cc1cccc(NC(c2ccccc2C)c2ccc3ccc(C)nc3c2O)n1` (centres undefined): the Potency result is “inactive”.

Take `COc1ccc(OC)c(NC2=C(c3ccccc3)C(=O)c3ccccc32)c1`: the Potency entry is “inactive”.

Consider `Cc1ccc(NC(=O)c2c(C)oc3ccc(O)c(CN(C)Cc4ccccc4)c23)c(C)c1`, for which the Potency result was “inactive”.

Turning to `CCCCN(CCCNC(=O)c1cc(Nc2ccc(OC)c(OC)c2)nc2ccccc12)Cc1ccccc1`, the Potency is 2.33 µM (active).

In the case of `CC(=O)c1ccc(N2CCN(C(=O)C3CCCN(S(=O)(=O)c4ccc(Br)s4)C3)CC2)cc1` (centres undefined), the Potency result was “inactive”.

As for `CCCCN(C)CCNC(=O)Cn1ncc2c3ccccc3n(CCC)c2c1=O`, the Potency entry was “inactive”.

Take `Cc1ccc(CNC(=O)Cn2cc(S(=O)(=O)Cc3ccccc3F)c3ccccc32)cc1`: the Potency was 18.5 µM (active).

On to `CCC1=Nc2cc(C(=O)NC3CCC(C)CC3)ccc2Sc2ccc(C)cc21` (centres undefined), for which the Potency result was “inactive”.

Take `COc1ccc(NC(=O)CCS(=O)(=O)c2nc(-c3cccs3)cc(C(F)(F)F)n2)cc1`: the Potency entry is “inactive”.

Regarding `CCn1c(CN2CCOCC2)nc2cc(NC(=O)c3ccccc3[N+](=O)[O-])ccc21`, the Potency entry is “inactive”.

`CCS(=O)(=O)c1ncc(Cl)c(C(=O)NCc2ccccc2)n1`: the Potency was 3.29 µM (active).

Regarding `CC(C)(C)c1ccc(NC(=O)CSc2nnc3scc(-c4ccccc4)n23)cc1`, the Potency result was “inactive”.

For the molecule `CCOC(=O)c1c(C)oc2ncnc(N3CCN(c4cccc(Cl)c4)CC3)c12`, the Potency result was “inactive”.

`Cc1cc(C)cc(OCC(=O)NCC(c2ccc(Cl)cc2)N2CCCCC2)c1` (centres undefined): the Potency result was “inactive”.

As to `CCN(CC)S(=O)(=O)c1ccc2oc(C(=O)NCc3ccccc3OC)c(C)c2c1`, the Potency entry is “inactive”.

In the case of `Cc1ccccc1NC(=O)CCn1cnc2onc(-c3ccc(F)cc3)c2c1=O`, the Potency result is “inactive”.

Turning to `Cc1ccccc1Cn1c(CN2CCC(C(=O)NCCN(C)C)CC2)cc2ccccc21`, the Potency is 11.7 µM (active).

Turning to `Cc1ccc(S(=O)(=O)Nc2cccc(-c3ccc(N4CCC(C)CC4)nn3)c2)s1`, the Potency result was “inactive”.

Regarding `CCSc1nc2ccccc2c(OCc2cc(C(=O)OC)ccc2OC)c1C(=O)OC`, the Potency entry is “inactive”.

With `COc1ccc(NC(=O)c2cc3c(=O)n(Cc4ccco4)ccc3nc2C)cc1`, the Potency result was “inactive”.

`CCOc1cccc(NC(=O)CSc2ncc(-c3ccc(Cl)cc3)[nH]2)c1`: the Potency entry was “inactive”.

On to `Cc1ccc(-n2c(=O)c3ccc(C(=O)NCc4ccco4)cc3n(Cc3ccc(Cl)cc3)c2=O)cc1`, for which the Potency was 16.5 µM (active).

Turning to `Cc1ccccc1C(=O)N1CCN(CCc2ccccn2)CC1`, the Potency entry is “inactive”.

Regarding `COC(=O)CN1C(=O)C(O)(CC(=O)c2ccc(F)cc2)c2ccccc21` (centres undefined), the Potency entry was “inactive”.

Turning to `CCOC(=O)C1CCN(C(=O)CSc2c3c(nc4ccc(Cl)cc24)CCCC3)CC1`, the Potency result was “inactive”.

For `CCCCN1C(=O)C(O)(CC(=O)c2ccc(CC)cc2)c2cc(Br)ccc21` (centres undefined), the Potency is 18.5 µM (active).

As to `CN(C)S(=O)(=O)c1ccc(C(=O)Nc2ccc(-n3nncc3-c3ccccc3)cc2)cc1`, the Potency entry is “inactive”.

For `COc1ccc(C(=O)c2cn(Cc3cccc(C)c3)c3cc4c(cc3c2=O)OCO4)cc1`, the Potency result was “inactive”.

Regarding `COc1cc(C(=O)CC2(O)C(=O)N(Cc3ccccc3Cl)c3ccccc32)cc(OC)c1OC` (centres undefined), the Potency was 0.147 µM (active).

With `O=C(Nc1ccc(F)cc1)Nc1nnc(SCC(=O)N2CCCCC2)s1`, the Potency result is “inactive”.

Turning to `Cc1ccc(NC(=O)c2cc(S(=O)(=O)NC3CCCCC3)ccc2F)cc1Cl`, the Potency entry is “inactive”.

For the molecule `CSc1ncc(Cl)c(C(=O)N(C)c2ccccc2)n1`, the Potency result is “inactive”.

`CC(C)CCN(C(=O)Nc1ccc(Cl)c(Cl)c1)C1CCN(C(C)C)CC1`: the Potency entry is “inactive”.

Regarding `COc1ccc(NC(=O)CN2C(=O)C(=O)c3ccccc32)c(OC)c1`, the Potency result is “inactive”.

For `Cc1cccc(Nc2ncc(NC(=O)c3cccc(F)c3)c(Nc3cccc(C)c3)n2)c1`, the Potency result was “inactive”.

On to `COc1ccc(-n2c(=O)c3ccc(C(=O)NCc4ccc(C)cc4)cc3n(CC(=O)Nc3ccc(F)cc3)c2=O)cc1`, for which the Potency was 14.7 µM (active).

With `Cc1ccccc1CNCCCSc1nnnn1-c1ccccc1`, the Potency entry was “inactive”.

For `COc1cccc(CNC(=O)CCn2cccn2)c1`, the Potency entry is “inactive”.

For `CCCOc1ccc(CNC(=O)CCCn2nc(C)c3sc4ccccc4c3c2=O)cc1`, the Potency entry is “inactive”.

On to `CCOC(=O)C1=C(C)NC(=O)NC1c1cn(-c2ccccc2)nc1-c1ccc(OC(C)C)cc1` (centres undefined), for which the Potency entry was “inactive”.

As to `CCCCOc1cccc(NC(=O)c2cccc(C(=O)Nc3cccc(OCCCC)c3)c2)c1`, the Potency was 11.7 µM (active).

On to `CCC(C(=O)N1CCN(c2cc(Cl)ccc2C)CC1)n1nc(C)c2sc3ccccc3c2c1=O` (centres undefined), for which the Potency result was “inactive”.

For `COc1ccc(N2CCN(C(CNC(=O)C(=O)NCc3ccc(F)cc3)c3cccnc3)CC2)cc1` (centres undefined), the Potency result is “inactive”.

`O=C(Nc1ccc2oc(-c3ccc4ccccc4c3)nc2c1)c1cc(Br)ccc1Cl`: the Potency was 16.5 µM (active).

As to `CCCCN1C(=O)c2[nH]nc(-c3ccccc3O)c2C1c1cccc(OCc2ccccc2)c1` (centres undefined), the Potency is 20.7 µM (active).

With `Cc1ccc(-c2nnc(Nc3cccc(Cl)c3)c3ccccc23)cc1S(=O)(=O)N1CCN(C)CC1`, the Potency is 9.27 µM (active).

On to `COc1cccc(C(=O)CC2(O)C(=O)N(Cc3ccccc3)c3ccccc32)c1` (centres undefined), for which the Potency entry was “inactive”.
